Some test systems named below: SR leukemia; RPMI-8226 leukemia; OVCAR-8 ovarian; OVCAR-5 ovarian; OVCAR-4 ovarian; IGROV1 ovarian; OVCAR-3 ovarian; HS 578T breast; NCI/ADR-RES ovarian; SK-OV-3 ovarian.
What all share (test): NCI-60 one-dose screen, 48 h (100 = growth as untreated, 0 = no growth, -100 = all killed)
Holding throughout (settings): 10 µM unless noted

The record followed here is PubChem BioAssay (NCI).

Compounds without any hit were thinned out: in the full panel of roughly 83,000, 20% have a hit.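 Each cell line was grown in a 96-well plate and treated with one concentration of compound for 48 hours. Values below 10 were considered active.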 Values without a mark were called inactive. Active and inactive are the calls of the source.

On to `NNc1cccc([N+](=O)[O-])c1`, for which the growth is 35% with SR leukemia; 90.9% in the assay with RPMI-8226 leukemia; 78% in the assay with OVCAR-8 ovarian; 94.8% in the assay with OVCAR-5 ovarian; 107% in the assay with OVCAR-4 ovarian; 83% with IGROV1 ovarian. Further, the growth with OVCAR-3 ovarian was 100%; in the assay with HS 578T breast, 106%; with NCI/ADR-RES ovarian it was 76.3%.

Take `Oc1ccc(Br)cc1Sc1cc(Br)ccc1O`: the growth was 41.4% in the assay on SR leukemia; 4.14% (active) in the assay on RPMI-8226 leukemia; 51.4% in the assay with OVCAR-8 ovarian; 105% in the assay on OVCAR-5 ovarian; 37.3% in the assay on OVCAR-4 ovarian; 98.3% with SK-OV-3 ovarian. Further, the growth was 81.5% in the assay with IGROV1 ovarian, 28.9% in the assay on OVCAR-3 ovarian and 31.4% with NCI/ADR-RES ovarian.

Turning to `COc1ccc2nc3cc(Cl)ccc3c(NCCCCCN3CCCCC3)c2c1`, the growth in the assay on SR leukemia was -17.9% (active); in the assay with RPMI-8226 leukemia it was -27% (active); in the assay with OVCAR-8 ovarian, -13.6% (active); in the assay with OVCAR-5 ovarian, -27.1% (active); in the assay with OVCAR-4 ovarian it was -61% (active); in the assay with IGROV1 ovarian it was 5.24% (active). Also, the growth was -21.8% (active) with OVCAR-3 ovarian, 35.3% in the assay on HS 578T breast and -8.47% (active) in the assay on NCI/ADR-RES ovarian.

Take `CCCc1cc(=O)oc2c3c(c4c(c12)OC(C)(C)CC4)OC(C)[C@H](C)[C@@H]3O` (stereo partly specified): the growth is 45.8% in the assay with SR leukemia; 10.5% in the assay on RPMI-8226 leukemia; 81.7% in the assay with OVCAR-8 ovarian; 86% with OVCAR-5 ovarian; 83.9% in the assay with OVCAR-4 ovarian; 12.7% in the assay on IGROV1 ovarian. Also, the growth in the assay on OVCAR-3 ovarian is 112%; in the assay with HS 578T breast, 74.7%; with NCI/ADR-RES ovarian, 81.7%.

With `OCCOSCCO`, the growth in the assay with SR leukemia was 90.1%; with RPMI-8226 leukemia, 133%; in the assay on OVCAR-8 ovarian, 106%; with OVCAR-5 ovarian, 99.5%; in the assay with OVCAR-4 ovarian, 102%; with SK-OV-3 ovarian, 117%. For the same molecule, the growth in the assay with IGROV1 ovarian is 112%; in the assay with OVCAR-3 ovarian, 120%; in the assay on HS 578T breast it was 115%; in the assay on NCI/ADR-RES ovarian, 113%.

Regarding `O=C1C=CC(O)=CC1=P(c1ccccc1)(c1ccccc1)c1ccccc1`, the growth was 78.8% with SR leukemia; 74.2% with RPMI-8226 leukemia; 92.4% with OVCAR-8 ovarian; 74.7% with OVCAR-5 ovarian; 94% in the assay on OVCAR-4 ovarian; 91.5% with SK-OV-3 ovarian. In addition, the growth is 102% in the assay with OVCAR-3 ovarian, 83.2% with HS 578T breast and 102% in the assay with NCI/ADR-RES ovarian.

For the molecule `O=[N+]([O-])c1cc(-c2ccccc2)c(O)c([N+](=O)[O-])c1`, the growth in the assay on SR leukemia was 80.4%; in the assay with RPMI-8226 leukemia, 38.9%; in the assay on OVCAR-8 ovarian, 91.7%; in the assay on OVCAR-5 ovarian it was 94.6%; with OVCAR-4 ovarian, 62.6%; with IGROV1 ovarian, 106%. For the same molecule, the growth was 69.7% with OVCAR-3 ovarian, 84.4% in the assay on HS 578T breast and 94.7% in the assay on NCI/ADR-RES ovarian.

In the case of `O=C(c1ccccc1)C(Br)C(Br)c1ccccc1` (stereo unspecified), the growth in the assay on SR leukemia was 31.4%; with RPMI-8226 leukemia, -3.12% (active); in the assay on OVCAR-8 ovarian, 78.8%; with OVCAR-5 ovarian, 104%; in the assay on OVCAR-4 ovarian it was 90.2%; in the assay with IGROV1 ovarian it was -22.3% (active). For the same molecule, the results for the growth in the assay on OVCAR-3 ovarian, with HS 578T breast and with NCI/ADR-RES ovarian were -10.9% (active), 104% and 117%, respectively.

Turning to `Oc1ccccc1N=Cc1ccccc1`, the growth in the assay on SR leukemia was 79.2%; in the assay on RPMI-8226 leukemia, 62.9%; in the assay with OVCAR-8 ovarian, 84%; in the assay with OVCAR-5 ovarian, 104%; with OVCAR-4 ovarian it was 107%; with IGROV1 ovarian, 94.5%. For the same molecule, the growth is 76.2% with OVCAR-3 ovarian, 108% with HS 578T breast and 84.6% with NCI/ADR-RES ovarian.

With `Oc1ccc(Nc2ccc3ccccc3c2)cc1`, the growth was 50.4% with SR leukemia; 58.6% in the assay with RPMI-8226 leukemia; 59.8% in the assay on OVCAR-8 ovarian; 71.5% in the assay with OVCAR-5 ovarian; 60.2% in the assay on OVCAR-4 ovarian; 58.1% with IGROV1 ovarian. For the same molecule, the growth was 69.8% in the assay on OVCAR-3 ovarian, 87.6% with HS 578T breast and 41.8% in the assay on NCI/ADR-RES ovarian.

For `N#CC(=C1SCS1)[N+](=O)[O-]`, the growth in the assay on SR leukemia is 7.48% (active); in the assay on RPMI-8226 leukemia it was 32%; in the assay on OVCAR-8 ovarian, 18.9%; with OVCAR-5 ovarian, 47%; in the assay on OVCAR-4 ovarian, 42.6%; in the assay on SK-OV-3 ovarian, 55%. Further, the growth with IGROV1 ovarian was 24.5%; in the assay with OVCAR-3 ovarian, 8.46% (active); in the assay with NCI/ADR-RES ovarian, 20.2%.

For the molecule `COc1cc(/C=C/c2ccnc3ccccc23)cc(OC)c1OC`, the growth in the assay on SR leukemia was 7.06% (active); in the assay on RPMI-8226 leukemia, 60.6%; in the assay on OVCAR-8 ovarian, 42.5%; in the assay with OVCAR-5 ovarian, 50.5%; in the assay on OVCAR-4 ovarian, 54.6%; with IGROV1 ovarian it was 59.1%. Further, the growth in the assay with OVCAR-3 ovarian was 16.4%; in the assay with HS 578T breast, 24.4%; in the assay on NCI/ADR-RES ovarian it was -25.5% (active).

`O=C1CSC(=S)N1Cc1cccnc1`: the growth with SR leukemia is -10.3% (active); in the assay with RPMI-8226 leukemia, 9.56% (active); in the assay with OVCAR-8 ovarian, 53.8%; with OVCAR-5 ovarian it was 106%; with OVCAR-4 ovarian it was 91.7%; in the assay on IGROV1 ovarian, 114%. Moreover, the growth with OVCAR-3 ovarian was 99.2%; in the assay on HS 578T breast, 114%; in the assay on NCI/ADR-RES ovarian, 106%.

Consider `NC(=S)N/N=C\c1nccc2c(C(F)(F)F)cccc12`, for which the growth in the assay on SR leukemia is -28.6% (active); in the assay with RPMI-8226 leukemia, -13.9% (active); with OVCAR-8 ovarian, 11.1%; with OVCAR-5 ovarian it was 36%; in the assay on SK-OV-3 ovarian, 11.4%; in the assay with IGROV1 ovarian it was 4.12% (active). Moreover, the growth in the assay with OVCAR-3 ovarian was 15.3%; in the assay with HS 578T breast, 54.3%; in the assay with NCI/ADR-RES ovarian it was 0.716% (active).

For `CCCCCCCCCCCCCCCC[N+]1(C)CCCC1c1cccnc1` (stereo unspecified), the growth in the assay on SR leukemia is 42.7%; in the assay on RPMI-8226 leukemia, 21%; in the assay with OVCAR-8 ovarian it was 38.4%; with OVCAR-4 ovarian, 47.1%; with SK-OV-3 ovarian it was 60.5%; with IGROV1 ovarian it was 42.3%. Further, the growth was 38.3% in the assay with OVCAR-3 ovarian, 80.2% in the assay on HS 578T breast and 87.8% in the assay on NCI/ADR-RES ovarian.
